Common to all, as to test: DAPPL (digital affinity profiling via proximity ligation, sequencing); 10 mM Tris-HCl pH 7.5, 50 mM NaCl, 1 mM DTT, 4% glycerol, room temperature, 30 min; GST-TFs on glutathione beads, 16-mer random dsDNA library, 0.1% formaldehyde crosslink after washing; high values mean tight binding
What all share (conditions): protein: recombinant; tags: N-terminal GST; dsDNA, one strand shown

For one test, the target named is SPI1 (Homo sapiens, UniProt P17947 1-270). A digest of the protocol:
(§1)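 Binding signal is each hexamer's read frequency for a factor divided by its frequency in the tag-only sample. The factors were GST-fused human transcription factors from yeast, captured on glutathione beads, DNA-barcoded and pooled with that sample. Pools were incubated with 200 nmole of a random double-stranded 16-mer DNA library in Tris/NaCl/DTT/glycerol buffer at room temperature for 30 min, then washed, crosslinked with 0.1% formaldehyde, proximity-ligated with BsaI/T4 ligase (1 h, 37 °C), PCR-amplified and sequenced on an Illumina NextSeq500.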

Another test has as its target SPIB (Homo sapiens, UniProt Q01892 1-262). A digest of the protocol:
as §1

The target of a further test is T1, ELK3 (Homo sapiens, UniProt P41970 1-407).
T1 sequence: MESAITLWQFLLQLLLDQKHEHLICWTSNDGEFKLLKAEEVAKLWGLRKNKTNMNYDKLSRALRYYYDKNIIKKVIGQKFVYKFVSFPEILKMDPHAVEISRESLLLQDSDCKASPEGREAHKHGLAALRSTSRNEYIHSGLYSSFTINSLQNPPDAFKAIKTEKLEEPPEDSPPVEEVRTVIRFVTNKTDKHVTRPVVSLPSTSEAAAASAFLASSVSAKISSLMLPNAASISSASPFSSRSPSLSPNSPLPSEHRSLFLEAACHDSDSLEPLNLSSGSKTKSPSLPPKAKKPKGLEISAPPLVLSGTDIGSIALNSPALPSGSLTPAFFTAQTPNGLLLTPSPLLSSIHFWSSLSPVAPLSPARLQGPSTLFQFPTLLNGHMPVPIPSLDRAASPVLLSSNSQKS
A digest of the protocol: as §1

For the next test, the target named is T2, ELF3 (Homo sapiens, UniProt P78545 1-371).
T2 sequence: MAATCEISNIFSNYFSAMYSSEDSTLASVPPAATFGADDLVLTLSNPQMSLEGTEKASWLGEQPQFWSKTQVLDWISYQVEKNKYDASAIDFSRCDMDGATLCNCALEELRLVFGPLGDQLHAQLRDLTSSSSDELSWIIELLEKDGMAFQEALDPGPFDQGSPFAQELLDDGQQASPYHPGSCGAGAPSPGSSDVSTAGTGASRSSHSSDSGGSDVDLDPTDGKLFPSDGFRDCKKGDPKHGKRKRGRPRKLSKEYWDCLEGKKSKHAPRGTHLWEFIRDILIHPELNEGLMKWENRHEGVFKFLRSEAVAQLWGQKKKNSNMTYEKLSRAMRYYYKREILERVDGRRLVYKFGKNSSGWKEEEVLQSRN
A digest of the protocol:
as §1

The target in a further test is CRX (Homo sapiens, UniProt O43186 1-299). An outline of the steps: as §1
Chain of CRX (O43186 whole entry): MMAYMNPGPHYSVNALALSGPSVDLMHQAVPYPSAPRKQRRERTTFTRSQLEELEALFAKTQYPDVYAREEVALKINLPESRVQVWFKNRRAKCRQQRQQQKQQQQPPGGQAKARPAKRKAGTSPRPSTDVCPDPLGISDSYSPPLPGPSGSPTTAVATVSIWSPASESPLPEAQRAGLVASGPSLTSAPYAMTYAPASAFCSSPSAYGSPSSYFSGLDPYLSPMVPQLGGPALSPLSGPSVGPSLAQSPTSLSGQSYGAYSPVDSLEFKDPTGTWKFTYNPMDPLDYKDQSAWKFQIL
For another test, the target named is ETV1 (Homo sapiens, UniProt P50549 1-477). An outline of the steps:
as §1

Another test concerns the target T3, ERF (Homo sapiens, UniProt P50548 1-548).
T3 sequence: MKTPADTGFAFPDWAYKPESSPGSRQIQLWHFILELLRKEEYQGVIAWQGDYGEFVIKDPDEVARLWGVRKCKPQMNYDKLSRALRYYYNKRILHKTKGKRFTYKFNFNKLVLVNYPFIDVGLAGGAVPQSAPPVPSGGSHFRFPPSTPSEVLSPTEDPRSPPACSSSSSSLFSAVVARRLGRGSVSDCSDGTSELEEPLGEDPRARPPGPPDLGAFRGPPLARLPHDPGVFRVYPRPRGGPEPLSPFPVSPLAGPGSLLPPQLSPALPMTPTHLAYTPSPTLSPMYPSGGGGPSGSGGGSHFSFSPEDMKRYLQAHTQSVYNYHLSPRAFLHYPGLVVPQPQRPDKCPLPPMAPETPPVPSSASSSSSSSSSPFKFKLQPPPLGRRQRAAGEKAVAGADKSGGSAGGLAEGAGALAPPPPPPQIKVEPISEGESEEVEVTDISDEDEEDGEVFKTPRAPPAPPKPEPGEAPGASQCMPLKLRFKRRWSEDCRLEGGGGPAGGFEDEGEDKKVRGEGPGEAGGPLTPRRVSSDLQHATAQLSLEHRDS
A digest of the protocol:
as §1

In the next test the target is T4, ETV3L (Homo sapiens, UniProt Q6ZN32 1-361).
T4 sequence: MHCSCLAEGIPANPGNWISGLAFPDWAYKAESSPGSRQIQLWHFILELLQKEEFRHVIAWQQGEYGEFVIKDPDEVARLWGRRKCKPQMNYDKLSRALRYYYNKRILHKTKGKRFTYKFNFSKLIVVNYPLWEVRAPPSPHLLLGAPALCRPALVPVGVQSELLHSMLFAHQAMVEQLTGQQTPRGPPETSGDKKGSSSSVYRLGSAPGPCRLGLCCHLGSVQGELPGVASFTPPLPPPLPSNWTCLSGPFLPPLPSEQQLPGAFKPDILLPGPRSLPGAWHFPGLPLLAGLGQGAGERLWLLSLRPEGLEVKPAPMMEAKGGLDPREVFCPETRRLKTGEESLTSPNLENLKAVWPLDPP
An outline of the steps:
as §1

For the next test, the target named is T5, ETV7 (Homo sapiens, UniProt Q9Y603 1-341).
T5 sequence: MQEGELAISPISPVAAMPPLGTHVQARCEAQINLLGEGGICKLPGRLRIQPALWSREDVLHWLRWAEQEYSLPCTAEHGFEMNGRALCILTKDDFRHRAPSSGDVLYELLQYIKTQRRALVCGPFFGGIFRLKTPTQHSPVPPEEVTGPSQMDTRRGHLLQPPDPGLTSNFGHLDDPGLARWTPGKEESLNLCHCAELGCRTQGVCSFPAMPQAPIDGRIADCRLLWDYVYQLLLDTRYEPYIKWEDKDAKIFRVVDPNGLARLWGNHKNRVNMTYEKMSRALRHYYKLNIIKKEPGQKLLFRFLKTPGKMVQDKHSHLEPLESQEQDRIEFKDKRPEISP
A digest of the protocol:
as §1

In another test the target is ETV6 (Homo sapiens, UniProt P41212 1-452). An outline of the steps:
as §1

The next test has as its target T6, ETV2 (Homo sapiens, UniProt O00321 1-342).
T6 sequence: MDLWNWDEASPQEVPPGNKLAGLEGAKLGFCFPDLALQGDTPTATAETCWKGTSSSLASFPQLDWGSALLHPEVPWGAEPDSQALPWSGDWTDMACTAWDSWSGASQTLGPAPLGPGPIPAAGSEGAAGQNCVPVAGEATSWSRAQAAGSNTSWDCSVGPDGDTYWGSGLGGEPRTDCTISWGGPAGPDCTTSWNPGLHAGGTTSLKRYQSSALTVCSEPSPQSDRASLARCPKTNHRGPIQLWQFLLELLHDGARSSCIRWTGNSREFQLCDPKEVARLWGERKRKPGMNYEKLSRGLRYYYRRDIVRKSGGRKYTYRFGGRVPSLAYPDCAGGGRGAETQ
An outline of the steps: as §1

The target of a further test is T7, EHF (Homo sapiens, UniProt Q9NZC4 1-300).
T7 sequence: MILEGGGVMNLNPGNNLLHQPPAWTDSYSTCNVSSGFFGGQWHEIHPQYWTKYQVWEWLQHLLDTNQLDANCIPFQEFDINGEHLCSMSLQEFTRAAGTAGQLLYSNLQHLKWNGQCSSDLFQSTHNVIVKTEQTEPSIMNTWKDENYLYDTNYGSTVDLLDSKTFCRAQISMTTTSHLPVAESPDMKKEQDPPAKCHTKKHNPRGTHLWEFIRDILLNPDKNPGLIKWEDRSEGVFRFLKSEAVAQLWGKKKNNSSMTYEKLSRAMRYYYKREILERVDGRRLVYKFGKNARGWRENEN
A digest of the protocol: as §1

A further test has as its target T8, GABPA (Homo sapiens, UniProt Q06546 1-454).
T8 sequence: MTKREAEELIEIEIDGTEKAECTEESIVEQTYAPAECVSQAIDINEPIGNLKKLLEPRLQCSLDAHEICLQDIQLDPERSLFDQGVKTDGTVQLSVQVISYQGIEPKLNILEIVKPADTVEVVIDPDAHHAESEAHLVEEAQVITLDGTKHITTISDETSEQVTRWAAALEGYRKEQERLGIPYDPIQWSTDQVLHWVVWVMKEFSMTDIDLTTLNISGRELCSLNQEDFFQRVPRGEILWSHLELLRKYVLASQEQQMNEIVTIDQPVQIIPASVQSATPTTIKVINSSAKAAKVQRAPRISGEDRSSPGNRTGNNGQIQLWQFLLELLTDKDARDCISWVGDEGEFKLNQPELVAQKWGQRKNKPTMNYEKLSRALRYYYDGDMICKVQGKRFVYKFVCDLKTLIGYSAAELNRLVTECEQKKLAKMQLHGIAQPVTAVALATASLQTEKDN
An outline of the steps: as §1

Another test has as its target T9, SPDEF (Homo sapiens, UniProt O95238 1-335).
T9 sequence: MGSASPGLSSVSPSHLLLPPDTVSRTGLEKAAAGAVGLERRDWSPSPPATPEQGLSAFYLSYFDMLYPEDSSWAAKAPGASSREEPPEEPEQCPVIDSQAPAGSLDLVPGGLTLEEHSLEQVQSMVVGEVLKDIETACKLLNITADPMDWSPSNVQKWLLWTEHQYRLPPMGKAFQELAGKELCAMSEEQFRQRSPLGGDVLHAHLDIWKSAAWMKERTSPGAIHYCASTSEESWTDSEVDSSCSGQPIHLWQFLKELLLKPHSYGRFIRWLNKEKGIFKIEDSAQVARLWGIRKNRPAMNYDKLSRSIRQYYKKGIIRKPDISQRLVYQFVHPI
A digest of the protocol: as §1

The next test deals with T10, ETV3 (Homo sapiens, UniProt P41162-2 1-143).
T10 sequence: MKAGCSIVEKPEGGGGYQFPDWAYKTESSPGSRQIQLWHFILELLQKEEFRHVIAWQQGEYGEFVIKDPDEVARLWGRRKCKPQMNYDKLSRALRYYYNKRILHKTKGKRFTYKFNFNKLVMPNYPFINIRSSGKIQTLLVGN
A digest of the protocol:
as §1

This note sets out measurements from PMC7862700, “An all-to-all approach to the identification of sequence-specific readers for epigenetic DNA modifications on cytosine”.

Chain of SPIB (Q01892 whole entry): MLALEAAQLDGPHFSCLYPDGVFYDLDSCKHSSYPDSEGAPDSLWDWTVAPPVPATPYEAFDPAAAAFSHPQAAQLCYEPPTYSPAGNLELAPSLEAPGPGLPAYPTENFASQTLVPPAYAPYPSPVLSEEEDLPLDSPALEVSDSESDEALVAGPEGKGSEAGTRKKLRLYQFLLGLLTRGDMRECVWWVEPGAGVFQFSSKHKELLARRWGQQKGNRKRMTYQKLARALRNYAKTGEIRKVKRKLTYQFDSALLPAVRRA
Chain of ETV6 (P41212 whole entry): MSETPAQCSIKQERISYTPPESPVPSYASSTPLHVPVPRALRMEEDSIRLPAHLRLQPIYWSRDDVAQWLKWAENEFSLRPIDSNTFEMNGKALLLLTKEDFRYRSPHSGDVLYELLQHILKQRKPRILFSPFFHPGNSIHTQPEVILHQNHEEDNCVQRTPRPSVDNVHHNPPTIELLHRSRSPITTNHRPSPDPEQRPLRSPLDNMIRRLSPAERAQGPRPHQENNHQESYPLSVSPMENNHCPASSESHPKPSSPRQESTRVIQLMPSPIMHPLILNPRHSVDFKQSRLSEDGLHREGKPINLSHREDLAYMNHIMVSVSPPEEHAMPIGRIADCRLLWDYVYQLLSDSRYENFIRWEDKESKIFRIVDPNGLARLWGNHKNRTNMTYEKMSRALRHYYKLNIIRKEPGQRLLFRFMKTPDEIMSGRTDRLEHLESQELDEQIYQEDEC
Chain of ETV1 (P50549 whole entry): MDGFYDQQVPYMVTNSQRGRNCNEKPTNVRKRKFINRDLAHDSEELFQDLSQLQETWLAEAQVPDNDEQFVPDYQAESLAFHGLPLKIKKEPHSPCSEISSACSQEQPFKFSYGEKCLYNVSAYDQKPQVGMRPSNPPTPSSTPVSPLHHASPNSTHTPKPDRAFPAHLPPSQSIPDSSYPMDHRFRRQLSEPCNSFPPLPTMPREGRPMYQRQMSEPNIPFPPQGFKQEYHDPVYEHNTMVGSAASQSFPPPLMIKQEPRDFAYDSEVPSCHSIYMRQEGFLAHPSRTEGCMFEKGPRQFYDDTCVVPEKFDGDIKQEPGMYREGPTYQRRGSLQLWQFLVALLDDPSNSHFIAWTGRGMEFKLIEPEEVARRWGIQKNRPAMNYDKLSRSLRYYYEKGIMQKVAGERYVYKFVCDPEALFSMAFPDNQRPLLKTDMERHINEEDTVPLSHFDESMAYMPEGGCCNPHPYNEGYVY

On to AGTTTA, for which the binding signal in the test with SPI1 was 1.01 fold enrichment (6-mer frequency, TF over GST control); in the test with SPIB it was 1.04 fold enrichment (6-mer frequency, TF over GST control); with ELK3 it was 1.03 fold enrichment (6-mer frequency, TF over GST control); with ELF3, 1.11 fold enrichment (6-mer frequency, TF over GST control); with CRX, 1.08 fold enrichment (6-mer frequency, TF over GST control); with ETV1, 1.04 fold enrichment (6-mer frequency, TF over GST control). The binding signal is 1.01 fold enrichment (6-mer frequency, TF over GST control) in the test with ERF; 1.09 fold enrichment (6-mer frequency, TF over GST control) with ETV3L; 1.02 fold enrichment (6-mer frequency, TF over GST control) in the test with ETV7; 1.12 fold enrichment (6-mer frequency, TF over GST control) in the test with ETV6.
As to ACTGGG, the binding signal with ETV2 is 1.03 fold enrichment (6-mer frequency, TF over GST control).
As to CATCGT, the binding signal in the test with EHF was 1 fold enrichment (6-mer frequency, TF over GST control); in the test with SPIB, 1.05 fold enrichment (6-mer frequency, TF over GST control); in the test with ETV2, 1.01 fold enrichment (6-mer frequency, TF over GST control).
As for TGGGCG, the binding signal with ELK3 was 1.01 fold enrichment (6-mer frequency, TF over GST control); with ETV2, 1 fold enrichment (6-mer frequency, TF over GST control).
For CTAGTG, the binding signal with ELF3 is 1.01 fold enrichment (6-mer frequency, TF over GST control).
For the sequence GAAAGC, the binding signal with ELF3 was 1.06 fold enrichment (6-mer frequency, TF over GST control).
Regarding CGGCAC, the binding signal with GABPA was 1.03 fold enrichment (6-mer frequency, TF over GST control); with SPIB, 1.03 fold enrichment (6-mer frequency, TF over GST control); in the test with ELF3, 1.1 fold enrichment (6-mer frequency, TF over GST control); in the test with SPDEF it was 1.02 fold enrichment (6-mer frequency, TF over GST control); with ETV7 it was 1 fold enrichment (6-mer frequency, TF over GST control); with ETV3, 1.03 fold enrichment (6-mer frequency, TF over GST control). The binding signal with ETV6 is 1.02 fold enrichment (6-mer frequency, TF over GST control).
For the sequence AGCCAT, in the test with ETV2, the binding signal was 1.02 fold enrichment (6-mer frequency, TF over GST control).
Turning to GACCCC, in the test with ELF3, the binding signal was 1.04 fold enrichment (6-mer frequency, TF over GST control).
